Results reported in PubChem BioAssay (Tox21).
Records with an inconclusive call do not appear. Active and inactive are the calls of the source. Unless noted, calls come from the whole dose curve; as a rule, active = well fitted curve in the direction sought with a large enough effect in the repeat runs; inconclusive = weak or mixed curves; inactive = no such curve, though single readings can be large; an effect the other way counts as inactive or inconclusive.

What was measured:
[1] = target: Estrogen receptor (Homo sapiens) (UniProt P03372); test: qHTS assay to identify small molecule antagonists of the estrogen receptor alpha (ER-alpha) signaling pathway using the BG1 cell line in the presence of 0.1 nM 17-beta-estradiol (AID 1259244); note: nearly all actives have a fitted effect of over 50% in size
Sequence of Estrogen receptor (Homo sapiens) (P03372 whole entry, looked up): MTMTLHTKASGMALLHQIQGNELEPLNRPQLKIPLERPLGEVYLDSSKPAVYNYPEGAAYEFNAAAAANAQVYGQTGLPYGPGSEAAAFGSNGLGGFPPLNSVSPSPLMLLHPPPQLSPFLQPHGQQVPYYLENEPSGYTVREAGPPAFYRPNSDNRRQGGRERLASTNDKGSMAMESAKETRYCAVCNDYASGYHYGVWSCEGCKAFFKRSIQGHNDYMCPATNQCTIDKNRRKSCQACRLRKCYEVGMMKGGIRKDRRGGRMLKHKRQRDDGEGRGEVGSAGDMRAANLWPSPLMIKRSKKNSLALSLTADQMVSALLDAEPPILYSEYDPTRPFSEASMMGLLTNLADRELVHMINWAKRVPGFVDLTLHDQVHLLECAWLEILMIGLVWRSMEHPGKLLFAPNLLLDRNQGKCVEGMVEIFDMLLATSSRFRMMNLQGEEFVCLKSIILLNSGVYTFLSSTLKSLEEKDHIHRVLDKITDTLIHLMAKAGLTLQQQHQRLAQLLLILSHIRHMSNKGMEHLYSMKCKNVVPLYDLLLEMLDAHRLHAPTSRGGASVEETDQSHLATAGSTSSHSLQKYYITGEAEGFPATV
In short: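 Quantitative high-throughput screen in VM7Luc4E2 cells: compound plus 0.1 nM E2 (final), 22 h, 37C, 5% CO2; ONE-Glo added, 30 min room temperature, luminescence measured.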

[2] = qHTS assay to identify small molecule HDAC inhibitors (AID 1259364); note: top concentration of the series differs between compounds; nearly all actives have a fitted effect of over 45% in size
In short: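 Endogenous HDAC class I/II activity was measured in wild-type HCT-116 cells by HDAC-Glo luminescence after 2 h compound treatment.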

[3] = qHTS assay to identify small molecule HDAC inhibitors - cell viability counter screen (AID 1259365); note: series mostly up to about 92 µM; nearly all actives have a fitted effect of over 50% in size
In short: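 Following a 2hr exposure of overnight-plated wild-type HCT-116 cells to DMSO-delivered compounds, CellTiter-Glo was added and luminescence recorded after 30min at room temperature.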

[4] = qHTS assay to identify small molecule agonists of the sonic hedgehog signaling (Shh) pathway - cell viability counter screen (AID 1259366); note: nearly all actives have a fitted effect of over 50% in size
In short: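 After a 4hr attachment at 37C, NIH/3T3 cells bearing an integrated Gli1-driven luciferase reporter were dosed with compounds. Treatment lasted 24hr, with the final hour including CellTiter-Fluor for a fluorescence viability measurement.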

[5] = qHTS assay to identify small molecule antagonists of the sonic hedgehog signaling (Shh) pathway - cell viability counter screen (AID 1259367); note: nearly all actives have a fitted effect of over 55% in size
In short: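 Seed 3T3 Gli1-Luc cells at 2,000 per well; incubate 4 hr; add compound in DMSO, then conditioned medium; incubate at 37C with 5% CO2; add CellTiter-Fluor after 23 hr; read fluorescence 1 hr later.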

[6] = qHTS assay to identify small molecule agonists of the sonic hedgehog signaling (Shh) pathway (AID 1259368; calls by dose curve;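 note: NIH/3T3-derived 3T3Gli1-Luc cells carrying a stable Gli1-driven firefly luciferase reporter; series mostly up to about 92 µM; nearly all actives have a fitted effect of over 15% in size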)
In short: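 Luminescent signal was taken as a measure of Gli1-controlled luciferase expression in stably transfected NIH/3T3-derived cells that had been treated for 24 hr with compounds delivered in DMSO.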

[7] = qHTS assay to identify small molecule agonists of the androgen receptor (AR) signaling pathway in the presence of an antagonist - cell viability counter screen (AID 1259379);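 note: MDA-kb2 human breast cancer cells carrying an MMTV luciferase reporter; series mostly up to about 92 µM; nearly all actives have a fitted effect of over 25% in size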
In short: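 In MDA-kb2 cells (human breast carcinoma, MMTV-luciferase), compounds at 15 concentrations plus 3.0uM nilutamide; 16 hr, 37C, 0% CO2; CellTiter-Fluor fluorescence read for viability.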

[8] = qHTS assay to identify small molecule agonists of the estrogen receptor beta (ER-beta) signaling pathway - cell viability counter screen (AID 1259380); note: nearly all actives have a fitted effect of over 30% in size
In short: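 Viability of ER-beta-UAS-bla HEK293T cells was determined by CellTiter-Glo luminescence following 16 hr treatment with test compounds at 37C.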

[9] = qHTS assay to identify small molecule antagonists of the estrogen receptor beta (ER-beta) signaling pathway - cell viability counter screen (AID 1259382); note: series mostly up to about 92 µM; nearly all actives have a fitted effect of over 55% in size
In short: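 Tox21 10K library tested in qHTS format on ER-beta-bla HEK293T cells stimulated with 1nM E2; 16 hr treatment at 37C. Same-well CellTiter-Glo luminescence served as the cell viability measure.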

[10] = target: Estrogen receptor (Homo sapiens) (UniProt P03372); test: qHTS assay to identify small molecule agonists of the estrogen receptor alpha (ER-alpha) signaling pathway in the presence of an antagonist (AID 1259383; calls by dose curve; note: top concentration of the series differs between compounds; nearly all actives have a fitted effect of over 15% in size)
In short: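 In VM7Luc4E2 cells, 4,000 per well, compounds at 15 concentrations were co-incubated 22hr at 37C with 10.0nM final ICI-182,780. Luminescence from the stably transfected 4×ERE-luciferase reporter was recorded 30min after ONE-Glo addition.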

[11] = qHTS assay to identify small molecule agonists or antagonists of the thyroid stimulating hormone receptor (TSHR) signaling pathway - wild type cell line counter screen (AID 1259384; calls by dose curve)
In short: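 Wild-type Hek293 cells, 800/well, 18 h at 37C, then compound with Ro20-1724 for 30 min RT. cAMP by HTRF (cAMP-d2/anti-cAMP cryptate), 1 h RT, fluorescence read. 15 concentrations, triplicates.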

[12] = target: Thyrotropin receptor (Homo sapiens) (UniProt P16473); test: qHTS assay to identify small molecule antagonists of the thyroid stimulating hormone receptor (TSHR) signaling pathway (AID 1259385; calls by dose curve; note: nearly all actives have a fitted effect of over 20% in size)
Sequence of Thyrotropin receptor (Homo sapiens) (P16473 whole entry, looked up): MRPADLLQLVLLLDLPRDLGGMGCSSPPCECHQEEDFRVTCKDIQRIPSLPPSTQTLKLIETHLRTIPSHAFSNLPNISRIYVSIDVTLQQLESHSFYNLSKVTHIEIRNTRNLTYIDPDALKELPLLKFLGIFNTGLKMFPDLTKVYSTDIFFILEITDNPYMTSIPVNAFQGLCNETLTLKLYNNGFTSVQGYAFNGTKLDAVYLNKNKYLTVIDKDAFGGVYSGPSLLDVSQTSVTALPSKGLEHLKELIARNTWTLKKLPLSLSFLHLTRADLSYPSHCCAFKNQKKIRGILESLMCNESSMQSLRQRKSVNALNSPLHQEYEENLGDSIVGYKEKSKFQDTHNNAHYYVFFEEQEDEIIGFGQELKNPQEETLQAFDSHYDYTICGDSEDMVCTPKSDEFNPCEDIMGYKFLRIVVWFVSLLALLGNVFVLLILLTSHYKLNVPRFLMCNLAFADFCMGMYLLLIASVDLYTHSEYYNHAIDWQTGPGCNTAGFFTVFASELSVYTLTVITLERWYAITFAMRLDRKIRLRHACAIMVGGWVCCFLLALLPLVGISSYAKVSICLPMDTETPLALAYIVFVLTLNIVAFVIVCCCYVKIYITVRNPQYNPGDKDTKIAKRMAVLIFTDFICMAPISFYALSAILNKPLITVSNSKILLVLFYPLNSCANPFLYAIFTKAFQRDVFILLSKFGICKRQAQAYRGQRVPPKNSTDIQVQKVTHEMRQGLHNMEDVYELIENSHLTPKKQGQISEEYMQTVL
In short: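 TSHR-HEK293 cells (800/well) plated 18 h, then compounds with Ro20-1724 and TSH at 1.5 ng/mL final, 30 min at room temperature. cAMP quantified by HTRF (cAMP-d2/anti-cAMP-cryptate, 1 h); 15 concentrations in triplicate.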

[13] = qHTS assay to identify small molecule agonists of the estrogen receptor alpha (ER-alpha) signaling pathway in the presence of an antagonist - cell viability counter screen (AID 1259386);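 note: series mostly up to about 92 µM; cells exposed to compounds for 22 h at 37 °C before the viability read; nearly all actives have a fitted effect of over 30% in size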
In short: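 Fluorescent CellTiter-Fluor viability signal from VM7Luc4E2 cells, with the reagent added during the final hour of a 22hr compound exposure at 37C in the presence of 10.0nM ICI-182,780.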

[14] = target: Progesterone receptor (Homo sapiens) (UniProt P06401); test: qHTS assay to identify small molecule agonists of the progesterone receptor (PR) signaling pathway (AID 1346784; calls by dose curve; note: nearly all actives have a fitted effect of over 30% in size)
Sequence of Progesterone receptor (Homo sapiens) (P06401 whole entry, looked up): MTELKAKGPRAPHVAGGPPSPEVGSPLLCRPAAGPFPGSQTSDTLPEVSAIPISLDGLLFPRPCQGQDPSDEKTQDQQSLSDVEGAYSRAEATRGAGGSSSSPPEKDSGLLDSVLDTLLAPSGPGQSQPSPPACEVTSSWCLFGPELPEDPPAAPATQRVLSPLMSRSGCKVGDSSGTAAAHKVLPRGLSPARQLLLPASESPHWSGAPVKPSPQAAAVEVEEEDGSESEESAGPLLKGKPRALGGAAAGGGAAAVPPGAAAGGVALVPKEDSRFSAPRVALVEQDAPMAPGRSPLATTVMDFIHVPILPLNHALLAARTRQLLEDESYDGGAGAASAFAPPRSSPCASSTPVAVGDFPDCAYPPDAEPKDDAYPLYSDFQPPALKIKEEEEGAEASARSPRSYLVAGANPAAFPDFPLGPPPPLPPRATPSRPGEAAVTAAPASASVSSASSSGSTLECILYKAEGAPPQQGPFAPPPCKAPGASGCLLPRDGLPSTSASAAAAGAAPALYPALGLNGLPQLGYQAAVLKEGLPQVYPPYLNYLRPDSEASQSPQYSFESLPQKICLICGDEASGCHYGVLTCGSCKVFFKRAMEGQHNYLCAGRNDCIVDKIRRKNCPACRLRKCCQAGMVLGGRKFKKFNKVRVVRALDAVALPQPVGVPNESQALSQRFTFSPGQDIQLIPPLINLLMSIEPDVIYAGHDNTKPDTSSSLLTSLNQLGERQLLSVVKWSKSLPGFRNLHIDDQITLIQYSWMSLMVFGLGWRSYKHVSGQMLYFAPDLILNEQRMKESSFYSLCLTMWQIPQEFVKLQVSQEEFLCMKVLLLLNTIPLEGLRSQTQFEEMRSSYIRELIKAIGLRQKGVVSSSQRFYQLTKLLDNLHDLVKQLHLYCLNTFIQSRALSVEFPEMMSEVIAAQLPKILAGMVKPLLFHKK
In short: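 Using charcoal-stripped serum (2%) to limit endogenous steroids, PR-UAS-bla HEK 293T cells received compounds for 16 hr at 37C after 6 hr plating; beta-lactamase FRET fluorescence was recorded following 2 hr substrate loading at room temperature.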

[15] = target: Progesterone receptor (Homo sapiens) (UniProt P06401); test: qHTS assay to identify small molecule antagonists of the progesterone receptor (PR) signaling pathway (AID 1346795; active = well fitted inhibition curve with a large enough effect in the signal ratio in the repeat runs, not every such curve was filed as active; the % refers to the signal ratio)
In short: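 Inhibition of R5020-induced (1 nM final) beta-lactamase reporter signal in PR-UAS-bla HEK293T cells was scored by FRET fluorescence after overnight (16 hr) compound treatment.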

[16] = qHTS assay to identify small molecule antagonists of the sonic hedgehog signaling (Shh) pathway (AID 1259369; calls by dose curve; note: nearly all actives have a fitted effect of over 45% in size)
In short: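 Screening used 3T3Gli1-Luc cells at 2,000 per well, compounds delivered in DMSO, and conditioned medium as agonist stimulus; plates incubated 24hr at 37 C and 5% CO2 before a 30min luciferase step.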

[17] = target: Estrogen receptor beta (Homo sapiens) (UniProt Q92731); test: qHTS assay to identify small molecule agonists of the estrogen receptor beta (ER-beta) signaling pathway (AID 1259377; active = well fitted activation curve with a large enough effect in the signal ratio in the repeat runs, not every such curve was filed as active; the % refers to the signal ratio)
Sequence of Estrogen receptor beta (Homo sapiens) (Q92731 whole entry, looked up): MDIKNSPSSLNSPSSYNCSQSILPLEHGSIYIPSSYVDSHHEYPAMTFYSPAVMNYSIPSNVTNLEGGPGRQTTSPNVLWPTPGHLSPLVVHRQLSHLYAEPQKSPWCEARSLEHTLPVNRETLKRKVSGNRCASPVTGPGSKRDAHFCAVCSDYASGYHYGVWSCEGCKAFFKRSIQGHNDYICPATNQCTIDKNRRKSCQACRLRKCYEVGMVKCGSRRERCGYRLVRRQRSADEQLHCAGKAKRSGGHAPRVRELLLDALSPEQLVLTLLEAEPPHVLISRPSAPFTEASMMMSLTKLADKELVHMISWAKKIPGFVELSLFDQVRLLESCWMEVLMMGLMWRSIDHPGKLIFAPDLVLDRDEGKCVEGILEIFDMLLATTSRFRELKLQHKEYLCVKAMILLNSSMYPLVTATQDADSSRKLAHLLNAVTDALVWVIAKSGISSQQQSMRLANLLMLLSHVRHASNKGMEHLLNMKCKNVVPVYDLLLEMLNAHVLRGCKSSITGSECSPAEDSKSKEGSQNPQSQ
In short: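 In HEK293T cells bearing a UAS-beta-lactamase reporter under ER-beta control, DMSO-delivered compounds were incubated for 16 hr at 37C. Activity was detected as fluorescence 2 hours after LiveBLAzer B/G FRET substrate addition.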

[18] = target: Estrogen receptor beta (Homo sapiens) (UniProt Q92731); test: qHTS assay to identify small molecule antagonists of the estrogen receptor beta (ER-beta) signaling pathway (AID 1259378; active = well fitted inhibition curve with a large enough effect in the signal ratio in the repeat runs, not every such curve was filed as active; the % refers to the signal ratio)
In short: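 ER-beta-UAS-bla HEK293T cells in 2% charcoal-stripped FBS medium treated with compound plus 1nM final 17-beta-estradiol for 16 hr at 37C. Beta-lactamase reporter read by FRET substrate fluorescence after 2 hours at room temperature.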

[19] = target: Androgen receptor (Homo sapiens) (UniProt P10275); test: qHTS assay to identify small molecule agonists of the androgen receptor (AR) signaling pathway in the presence of an antagonist (AID 1259381; calls by dose curve; note: nearly all actives have a fitted effect of over 15% in size)
Sequence of Androgen receptor (Homo sapiens) (P10275 whole entry, looked up): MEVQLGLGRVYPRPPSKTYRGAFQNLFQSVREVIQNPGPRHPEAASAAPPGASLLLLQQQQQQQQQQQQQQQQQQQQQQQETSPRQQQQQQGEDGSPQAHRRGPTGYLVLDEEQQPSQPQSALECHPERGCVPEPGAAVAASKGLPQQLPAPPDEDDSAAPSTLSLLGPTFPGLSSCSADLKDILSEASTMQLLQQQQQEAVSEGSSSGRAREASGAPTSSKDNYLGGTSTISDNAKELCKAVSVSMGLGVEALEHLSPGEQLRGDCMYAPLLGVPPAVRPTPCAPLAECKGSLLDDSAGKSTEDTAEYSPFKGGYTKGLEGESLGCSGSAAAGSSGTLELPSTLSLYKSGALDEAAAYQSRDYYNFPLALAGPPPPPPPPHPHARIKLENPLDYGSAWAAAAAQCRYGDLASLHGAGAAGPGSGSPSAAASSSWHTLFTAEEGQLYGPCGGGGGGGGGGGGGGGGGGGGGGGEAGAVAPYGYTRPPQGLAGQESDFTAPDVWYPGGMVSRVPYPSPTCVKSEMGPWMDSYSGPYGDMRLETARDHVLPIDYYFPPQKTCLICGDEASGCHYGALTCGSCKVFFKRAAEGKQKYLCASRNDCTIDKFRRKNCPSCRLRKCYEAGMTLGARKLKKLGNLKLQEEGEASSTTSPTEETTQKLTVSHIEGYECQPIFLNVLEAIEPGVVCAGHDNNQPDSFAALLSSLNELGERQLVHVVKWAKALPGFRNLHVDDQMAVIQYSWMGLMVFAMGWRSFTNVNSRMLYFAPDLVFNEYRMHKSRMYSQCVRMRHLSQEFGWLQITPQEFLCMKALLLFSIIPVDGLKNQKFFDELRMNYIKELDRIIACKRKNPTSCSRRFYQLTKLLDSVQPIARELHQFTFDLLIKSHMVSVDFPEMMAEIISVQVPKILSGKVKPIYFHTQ
In short: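 Here, 15-concentration compound series were pin-transferred onto MDA-kb2 MMTV-luciferase cells already dosed with nilutamide (3.0uM final). After 16hr at 37C, ONE-Glo was added and luminescence read 30min later at room temperature.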

Measured: Potency

O=C1CCCN1
not listed: [16] | [17] | [18] | [19]
inactive: all other assays above

O=NN1CCCCCCC1
not listed: [17] | [18] | [19]
inactive: all other assays above

CC1C=[C-]C=C1.[C-]#[O+].[C-]#[O+].[C-]#[O+].[Mn]
not listed: [16] | [19]
inactive: all other assays above

CN=C=S
not listed: [16] | [17] | [18] | [19]
inactive: all other assays above

CCCN(CCC)c1c([N+](=O)[O-])cc(C(F)(F)F)cc1[N+](=O)[O-]
not listed: [16] | [17] | [18]
inactive: all other assays above

Cc1ccc(N)cc1N
not listed: [6] | [11] | [19]
inactive: all other assays above

C=C(C)CCl
not listed: [11] | [12] | [17] | [18]
inactive: all other assays above

CC(C)N1C(=O)c2ccccc2NS1(=O)=O
not listed: [17] | [18] | [19]
inactive: all other assays above

CCCCCCCCCCCC#N
not listed: [1] | [10] | [19]
inactive: all other assays above
